The panel holds about 79,000 compounds, 15% with a hit somewhere; the sample as a whole holds those more often. A number with no mark means an inactive call. No stated cut-off is given here; in the data, active means growth inhibition above about 70%; inactive means the rest.
assay: NCI Yeast Anticancer Drug Screen. Data for the mec2-1 strain (AID 157); settings: S. cerevisiae mec2-1 strain, at 50.0 µM, hits give high values
Experimental: Growth inhibition of yeast strains with defined genetic alterations is measured as a screen for potential anti-cancer activity. Selected strains with alterations in DNA damage repair or cell cycle control were exposed to compounds and growth inhibition was measured relative to vehicle treated controls. The strain used in this assay is mec2-1

| SMILES | growth inhibition [%] |
| --- | --- |
| COc1c(NC(=O)c2ccc(C(=O)Nc3cccc([N+](=O)[O-])c3OC)cc2)cccc1[N+](=O)[O-] | -6.1 |
| CC(=O)Nc1ccc([N+](=O)[O-])cc1[N+](=O)[O-] | -10.9 |
| O=[N+]([O-])c1c(Cl)cc(Cl)c([N+](=O)[O-])c1-c1ccccc1 | 9.1 |
| O=C(O)c1ccc(C(=O)C2CC(C(=O)O)CCC2S(=O)(=O)O)cc1 (stereo not given) | 11.8 |
| COC(=O)c1cc(=O)c2ccc(Cl)cc2[nH]1 | 4.05 |
| CCCCCCCCCC(CCCCCCCC(=O)O)NC(C)=O (stereo not given) | 16.6 |
| COC(=O)c1cc2c(n1S(=O)(=O)c1ccc(C)cc1)C(=O)C(=O)c1[nH]cc(C(=O)OCc3ccccc3)c1-2 | 3.7 |
| CC(=O)OC1C(C)OC(n2cnc3c(=O)[nH]cnc32)C1OC(C)=O (stereo not given) | -15.6 |
| C[N+]1(C)CCN(S(=O)(=O)c2ccccc2)c2ccccc21 | -13.4 |
| C[N+](C)(CCO)CCN1c2ccccc2Sc2ccccc21 | -17.5 |
| C#CCn1cnc2c1c(=O)n(C)c(=O)n2C | -12.7 |
| C/C=C/[C@@H]1[C@H]2C(=O)[C@]3(Cl)[C@@H](/C=C/C)[C@@H]3C(=O)[C@@]12Cl | 6.1 |
| O=S1Cc2nc3ccccc3n2C1c1c(F)cccc1F (stereo not given) | -6.1 |
| Nc1ccc2c(c1)Cc1c-2cc(Br)c(N)c1Br | -6.85 |
| N#CCCN(CCC#N)c1nc(-c2ccccc2)nc(N(CCC#N)CCC#N)n1 | -16.6 |
| Cc1ccc(C(=N)c2ccccc2Cc2cccc3ccccc23)c2ccccc12 | -22.1 |
| COC(=O)c1cc(C(=O)OC)c(C(=O)OC)cc1C(=O)OC | -1.25 |
| COc1cc([N+](=O)[O-])ccc1NC(=O)c1cccc([N+](=O)[O-])c1C(=O)O | 20.6 |
| O=C(Nc1ccccc1CCl)Nc1ccccc1CCl | -26.4 |
| CCC1(C)C=Cc2c(cc(OC)c3c(=O)c4ccccc4n(C)c23)O1 (stereo not given) | -27.4 |

| SMILES | growth inhibition [%] |
| --- | --- |
| O=C(CCCSCCCC(=O)N/N=C/c1ccccc1O)N/N=C\c1ccccc1O | -0.5 |
| O=C1NC(=O)C2C3CCC(C3)C12 (stereo not given) | -6.15 |
| O=C1CC(CC(=O)c2ccc(Br)cc2)C(=O)/C1=C(/O)c1ccc(Br)cc1 (stereo not given) | 14.2 |
| CCCCCCSC#N | 13.9 |
| O=C(NNc1nc(N2CCOCC2)nc(N2CCOCC2)n1)c1ccccc1 | 5.15 |
| COc1ccc(/C=c2/s/c(=C(\C#N)c3nc4ccccc4[nH]3)n(-c3ccccc3)c2=O)cc1 | -15.2 |
| CCCCCCCCSc1nc(Nc2cc(C(C)(C)C)c(O)c(C(C)(C)C)c2)nc(SCCCCCCCC)n1 | 1.95 |
| CC(=O)Oc1ccc(NCNc2ccc(OC(C)=O)cc2)cc1 | 0.95 |
| NC1c2c(Cl)sc(Cl)c2C(=O)C1O (stereo not given) | 15.2 |
| Cc1ccn2c(CCc3nnc4cc(C)ccn34)nnc2c1 | -33.4 |
| CCCNc1cc2c(cc1Br)-c1ccccc1C2=O | -3 |
| CC(C)(C)/C=C/N1N=NC(c2ccccc2)(c2ccccc2)C1=O | 19 |
| CCc1ccccc1NC(=O)CC1NC(=O)CS1 (stereo not given) | -9.3 |
| CCCCN=Cc1ccc(Cl)cc1 | -24.1 |
| CC1CC[N+]2(C)CCCC12 (stereo not given) | -4.4 |
| NC(CCCC(N)P(=O)(O)c1ccccc1)P(=O)(O)c1ccccc1 (stereo not given) | -40.5 |
| CCNC(=O)c1cc2ccccc2cc1O | -6.85 |
| ClCc1c(-c2ccccc2)nn(-c2ccccc2)c1CCl | 14.2 |
| N#CCc1ccccc1-c1ccccc1 | -8.2 |
| C/C(=N\NC(N)=O)C(C)(C)O | 16.9 |

Source: PubChem BioAssay (NCI)
